Data from PubChem BioAssay (NCATS).
Unmarked numbers belong to inactive results. Results filed as inconclusive are left out. The list shows a part of the results. Entries that show only a call come without a potency. Activity calls are given as the source filed them. Unless noted, calls follow the shape of the dose curve; as a rule, active = well fitted curve in the direction sought with a large enough effect; inconclusive = small, poorly fitted or top-dose-only effect, or another doubt; inactive = no such curve, though single readings can be large; an effect the other way counts as inactive or inconclusive.

What was measured:
[1] = biological target: Rap guanine nucleotide exchange factor 3 (Homo sapiens) (UniProt O95398); experiment: Confirmatory qHTS for agonist of cAMP-regulated guanine nucleotide exchange factor 3 (EPAC1) (AID 1645881);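 also: EPAC1 catalysed release of BODIPY-GDP from Rap1B seen as fluorescence loss; nearly all actives have a fitted effect of over 75% in size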
[2] = biological target: Rap guanine nucleotide exchange factor 4 (Homo sapiens) (UniProt Q8WZA2); experiment: Confirmatory qHTS for agonist of cAMP-regulated guanine nucleotide exchange factor 4 (EPAC2) (AID 1645884);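 also: nucleotide exchange releases bodipy-GDP from Rap1 and this lowers its fluorescence; nearly all actives have a fitted effect of over 65% in size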
[3] = biological target: Rap guanine nucleotide exchange factor 3 (Homo sapiens) (UniProt O95398); experiment: Counterscreen qHTS for agonist of cAMP-regulated guanine nucleotide exchange factor 3 (EPAC1) (AID 1645889); also: nearly all actives have a fitted effect of over 40% in size; also: potency is read from the fitted curve at half-maximal effect
Outline: (§1)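 Measured: fluorescence of BODIPY-GDP bound to Rap1B, which falls as exchange proceeds. Conditions include 50 uM competing GDP, 5 and 30 min reads, and a later cAMP challenge for antagonist detection.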

[4] = biological target: Rap guanine nucleotide exchange factor 3 (Homo sapiens) (UniProt O95398); experiment: Counterscreen qHTS for antagonist of cAMP-regulated guanine nucleotide exchange factor 3 (EPAC1) (AID 1645888);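 also: fluorescence loss as bound BODIPY-GDP is released from Rap1B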
Outline: as §1

[5] = AP1 Signaling Pathway (AID 357; active = well fitted curve in either direction with a large enough effect, not every such curve was filed as active;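 also: ME-180 reporter cells stimulated with EGF at its EC50 level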); details: ME-180 (cervical carcinoma) AP-1-bla reporter, EGF-induced, beta-lactamase ratio, 5 h; at 7.69 µM (top of the series) unless noted
Outline: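 AP-1-bla ME-180 cells, Opti-MEM + 0.5% dialyzed FBS, plated overnight 37 °C. Cpd titration + EC50 EGF, 5 h 37 °C. CCF4 2.5 h RT; ex 405, em 460/530 ratio → %activity, AC50.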

[6] = Stat Signaling Pathway (AID 446; active = well fitted curve in either direction with a large enough effect, not every such curve was filed as active;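 also: ME-180 cervical cancer cells given 40 pM IL-6 alongside compound; SIE-controlled beta-lactamase reporter measured as 460/530 nm FRET emission ratio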)
Outline: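 Normalization used AC90 stimulation (300 pM IL-6) and AC90 inhibition (125 nM pan-JAK inhibitor at 40 pM IL-6). The underlying signal is SIE-driven beta-lactamase in ME-180 cells after 5 h IL-6 exposure with compound.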

[7] = biological target: Glucocorticoid receptor (Homo sapiens) (UniProt P04150); experiment: GR-GFP Redistribution (AID 450;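 active = compounds whose dose series gives a full or clear partial fitted curve of increased nuclear translocation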; also: potency is read from the fitted curve at half-maximal effect); details: U2OS GR-GFP nuclear translocation, laser cytometry, 2 h
[8] = biological target: Cytochrome P450 3A4 (Homo sapiens) (UniProt P08684); experiment: qHTS Assay for Inhibitors and Substrates of Cytochrome P450 3A4 (AID 884); also: potency is read from the fitted curve at half-maximal effect; nearly all actives have a fitted effect of over 50% in size
Outline: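 Luminescent readout of luciferin produced by CYP3A4 (20 nM) dealkylation of Luciferin-PPXE, 25 uM (its KM). NADPH-driven reaction ran 60 min at RT after 10 min compound preincubation; data scaled to 57 uM ketoconazole as 100% inhibition.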

[9] = biological target: Cytochrome P450 3A4 (Homo sapiens) (UniProt P08684); experiment: qHTS Assay for Activators of Cytochrome P450 3A4 (AID 885); also: nearly all actives have a fitted effect of over 65% in size
Outline: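 Human CYP3A4 dealkylates Luciferin-PPXE to luciferin, which luciferase detection converts to light. Substrate was at its KM (25uM), buffer 200mM KPO4, reaction 60 min at RT.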

[10] = Confirmation and Secondary Assay for Modulators of Hemoglobin Beta Chain Splicing at IVS2 654 locus (AID 910);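 also: per-well total GFP intensity by laser scanning cytometry after 2-day treatment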
Outline: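 HeLa cells stably carrying EGFP interrupted by mutant beta-globin IVS2-654 intron (CMV-driven) were treated with compound for 2 days at 37C; corrected splicing was scored as total peak GFP intensity per well (488 nm excitation, 500-520 nm emission).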

[11] = Confirmation and Secondary Assay for Modulators of Hemoglobin Beta Chain Splicing at IVS2 705 locus (AID 930);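 also: HeLa cells stably expressing the EGFP-705 splicing reporter; GFP fluorescence per well restored by corrected splicing of the IVS2-705 intron in EGFP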
Outline: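 HeLa IVS2-705 EGFP reporter cells, 500/well, compound 2 d at 37C; correct splicing yields fluorescent EGFP. Control: 500 nM antisense PNA. Read-out: total peak GFP intensity.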

[12] = biological target: DNA dC->dU-editing enzyme APOBEC-3G (Homo sapiens) (UniProt Q9HC16); experiment: qHTS for inhibitors of Vif-A3G interactions: Validation (AID 588379)
Outline: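 Yellow fluorescence (Ex 488, Em 500-530) of Vif-coexpressing HeLa A3G-eYFP cells, scanned by Acumen cytometer, reports blocked A3G degradation. Cells plated at 700/well overnight at 37 deg C before compound addition, then a further overnight compound incubation at 37 deg C.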

[13] = biological target: Tumor susceptibility gene 101 protein (Homo sapiens) (UniProt Q99816); experiment: qHTS Assay for Iinhibitors of HIV-1 Budding by Blocking the Interaction of PTAP/TSG101: Hit Validation (AID 651600); also: potency is read from the fitted curve at half-maximal effect; nearly all actives have a fitted effect of over 70% in size
Outline: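 Displacement of a FITC-labeled PTAP-motif peptide (50 nM) from the Tsg101 binding domain (10 uM) was monitored by fluorescence polarization after a 20 min room-temperature incubation.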

[14] = biological target: Flap endonuclease 1 (Homo sapiens) (UniProt P39748); experiment: qHTS Assay for the Inhibitors of FEN1: Confirmatory Assay for Cherry-picked Compounds (AID 720498); details: FEN1 flap cleavage, TAMRA/BHQ2 fluorogenic DNA substrate; also: potency is read from the fitted curve at half-maximal effect; nearly all actives have a fitted effect of over 60% in size
Outline: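 Human FEN1 (10 nM reagent) was preincubated with compounds for 15 min at room temperature, then 50 nM final double-flap DNA substrate (5'-TAMRA flap, BHQ-2 quencher strand) was added. Fluorescence (ex 525/em 598 nm) was read at 0 and 15 min.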

[15] = biological target: Rap guanine nucleotide exchange factor 4 (Homo sapiens) (UniProt Q8WZA2); experiment: Confirmatory qHTS for antagonist of cAMP-regulated guanine nucleotide exchange factor 4 (EPAC2) (AID 1645885); also: nearly all actives have a fitted effect of over 25% in size; also: potency is read from the fitted curve at half-maximal effect

Chain of Rap guanine nucleotide exchange factor 4 (Homo sapiens) (Q8WZA2 whole entry, looked up): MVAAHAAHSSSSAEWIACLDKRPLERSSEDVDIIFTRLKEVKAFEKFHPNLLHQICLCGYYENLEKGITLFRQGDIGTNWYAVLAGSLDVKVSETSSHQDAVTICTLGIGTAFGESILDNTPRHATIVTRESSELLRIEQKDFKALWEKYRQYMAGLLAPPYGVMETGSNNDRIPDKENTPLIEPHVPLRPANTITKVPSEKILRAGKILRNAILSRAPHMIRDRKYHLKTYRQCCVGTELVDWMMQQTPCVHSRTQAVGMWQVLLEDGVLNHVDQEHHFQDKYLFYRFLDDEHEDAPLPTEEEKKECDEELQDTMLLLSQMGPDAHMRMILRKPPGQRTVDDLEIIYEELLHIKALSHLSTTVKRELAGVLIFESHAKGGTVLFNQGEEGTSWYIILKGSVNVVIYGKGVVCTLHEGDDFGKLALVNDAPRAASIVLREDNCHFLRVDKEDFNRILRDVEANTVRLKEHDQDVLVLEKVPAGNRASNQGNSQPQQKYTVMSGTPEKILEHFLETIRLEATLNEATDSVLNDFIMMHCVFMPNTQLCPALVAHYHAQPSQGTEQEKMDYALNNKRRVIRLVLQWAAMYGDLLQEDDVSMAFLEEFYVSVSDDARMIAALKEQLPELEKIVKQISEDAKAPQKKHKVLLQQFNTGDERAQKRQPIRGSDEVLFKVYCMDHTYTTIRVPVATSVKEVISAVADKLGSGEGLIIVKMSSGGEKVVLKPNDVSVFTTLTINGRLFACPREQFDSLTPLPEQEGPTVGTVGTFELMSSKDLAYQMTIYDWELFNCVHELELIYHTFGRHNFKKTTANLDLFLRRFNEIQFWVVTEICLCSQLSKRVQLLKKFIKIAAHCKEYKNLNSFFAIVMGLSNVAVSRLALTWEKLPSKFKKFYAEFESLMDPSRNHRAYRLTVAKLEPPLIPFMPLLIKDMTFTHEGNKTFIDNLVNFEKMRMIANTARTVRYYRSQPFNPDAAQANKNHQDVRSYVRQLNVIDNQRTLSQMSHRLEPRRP
Chain of Rap guanine nucleotide exchange factor 3 (Homo sapiens) (O95398 whole entry, looked up): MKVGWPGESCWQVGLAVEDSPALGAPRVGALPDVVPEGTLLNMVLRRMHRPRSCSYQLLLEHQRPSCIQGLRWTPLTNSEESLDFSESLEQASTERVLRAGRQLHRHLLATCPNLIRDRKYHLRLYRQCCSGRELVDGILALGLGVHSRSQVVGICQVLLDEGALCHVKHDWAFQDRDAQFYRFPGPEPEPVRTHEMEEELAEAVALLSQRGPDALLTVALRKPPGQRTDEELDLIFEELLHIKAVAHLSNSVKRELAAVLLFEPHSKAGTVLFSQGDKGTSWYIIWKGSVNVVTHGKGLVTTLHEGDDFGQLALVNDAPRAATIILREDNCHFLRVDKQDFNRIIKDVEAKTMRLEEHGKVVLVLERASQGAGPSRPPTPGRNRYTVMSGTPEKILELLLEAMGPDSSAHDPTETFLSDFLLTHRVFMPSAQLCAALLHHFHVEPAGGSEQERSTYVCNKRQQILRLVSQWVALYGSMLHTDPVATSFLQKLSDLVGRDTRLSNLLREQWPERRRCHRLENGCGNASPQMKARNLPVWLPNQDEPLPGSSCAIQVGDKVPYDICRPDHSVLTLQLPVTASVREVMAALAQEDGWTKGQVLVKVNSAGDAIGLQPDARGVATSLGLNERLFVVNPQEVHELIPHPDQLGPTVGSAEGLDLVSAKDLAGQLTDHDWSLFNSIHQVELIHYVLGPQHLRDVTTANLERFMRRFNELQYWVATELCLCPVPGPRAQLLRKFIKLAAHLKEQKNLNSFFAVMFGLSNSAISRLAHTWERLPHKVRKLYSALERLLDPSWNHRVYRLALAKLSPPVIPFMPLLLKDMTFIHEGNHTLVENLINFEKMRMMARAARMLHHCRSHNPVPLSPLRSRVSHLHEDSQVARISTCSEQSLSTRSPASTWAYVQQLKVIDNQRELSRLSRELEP
Chain of Tumor susceptibility gene 101 protein (Homo sapiens) (Q99816 whole entry, looked up, the tested form may be a part): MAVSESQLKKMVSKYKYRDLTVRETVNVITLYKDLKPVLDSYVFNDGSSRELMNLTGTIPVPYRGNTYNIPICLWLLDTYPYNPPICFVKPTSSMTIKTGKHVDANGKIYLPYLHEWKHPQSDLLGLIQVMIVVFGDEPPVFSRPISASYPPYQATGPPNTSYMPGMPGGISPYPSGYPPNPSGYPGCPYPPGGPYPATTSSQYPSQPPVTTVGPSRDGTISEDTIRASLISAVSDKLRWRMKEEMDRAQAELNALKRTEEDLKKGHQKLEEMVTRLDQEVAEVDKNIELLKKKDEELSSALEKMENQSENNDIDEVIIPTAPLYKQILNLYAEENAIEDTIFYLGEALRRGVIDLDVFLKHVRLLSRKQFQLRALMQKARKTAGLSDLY
Chain of Cytochrome P450 3A4 (Homo sapiens) (P08684 whole entry, looked up): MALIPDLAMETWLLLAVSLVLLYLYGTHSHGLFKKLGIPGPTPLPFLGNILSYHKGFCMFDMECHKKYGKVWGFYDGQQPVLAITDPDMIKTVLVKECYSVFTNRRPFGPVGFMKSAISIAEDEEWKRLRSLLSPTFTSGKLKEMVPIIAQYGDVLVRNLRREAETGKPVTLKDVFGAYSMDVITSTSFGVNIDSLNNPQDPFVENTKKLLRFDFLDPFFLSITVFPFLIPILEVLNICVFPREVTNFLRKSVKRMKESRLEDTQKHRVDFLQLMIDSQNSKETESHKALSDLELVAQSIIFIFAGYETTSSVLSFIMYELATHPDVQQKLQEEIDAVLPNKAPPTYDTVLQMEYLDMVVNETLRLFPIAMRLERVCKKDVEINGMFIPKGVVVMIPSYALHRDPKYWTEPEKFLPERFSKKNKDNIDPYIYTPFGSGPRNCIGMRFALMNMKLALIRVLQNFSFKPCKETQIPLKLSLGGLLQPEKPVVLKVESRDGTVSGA
Chain of DNA dC->dU-editing enzyme APOBEC-3G (Homo sapiens) (Q9HC16 whole entry, looked up): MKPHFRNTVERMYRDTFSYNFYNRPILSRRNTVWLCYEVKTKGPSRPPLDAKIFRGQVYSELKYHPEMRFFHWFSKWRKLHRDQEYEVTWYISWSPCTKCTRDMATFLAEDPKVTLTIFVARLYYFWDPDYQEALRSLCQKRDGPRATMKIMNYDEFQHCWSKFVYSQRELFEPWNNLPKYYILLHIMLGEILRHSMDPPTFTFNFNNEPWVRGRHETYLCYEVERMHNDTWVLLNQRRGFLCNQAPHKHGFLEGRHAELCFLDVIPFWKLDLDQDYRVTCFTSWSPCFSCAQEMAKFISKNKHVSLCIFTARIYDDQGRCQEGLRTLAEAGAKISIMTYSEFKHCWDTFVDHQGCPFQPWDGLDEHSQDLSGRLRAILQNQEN
Chain of Flap endonuclease 1 (Homo sapiens) (P39748 whole entry, looked up): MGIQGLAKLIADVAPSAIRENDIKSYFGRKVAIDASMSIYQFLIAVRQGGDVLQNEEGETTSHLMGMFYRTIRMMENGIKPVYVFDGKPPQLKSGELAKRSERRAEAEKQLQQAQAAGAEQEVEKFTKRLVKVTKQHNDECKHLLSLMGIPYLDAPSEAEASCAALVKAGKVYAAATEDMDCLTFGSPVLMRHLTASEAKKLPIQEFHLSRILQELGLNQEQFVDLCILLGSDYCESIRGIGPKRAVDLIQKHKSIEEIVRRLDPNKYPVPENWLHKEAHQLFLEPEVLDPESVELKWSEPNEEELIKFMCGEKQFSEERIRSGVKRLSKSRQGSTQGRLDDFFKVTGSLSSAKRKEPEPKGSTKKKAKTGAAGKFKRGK
Chain of Glucocorticoid receptor (Homo sapiens) (P04150 whole entry, looked up): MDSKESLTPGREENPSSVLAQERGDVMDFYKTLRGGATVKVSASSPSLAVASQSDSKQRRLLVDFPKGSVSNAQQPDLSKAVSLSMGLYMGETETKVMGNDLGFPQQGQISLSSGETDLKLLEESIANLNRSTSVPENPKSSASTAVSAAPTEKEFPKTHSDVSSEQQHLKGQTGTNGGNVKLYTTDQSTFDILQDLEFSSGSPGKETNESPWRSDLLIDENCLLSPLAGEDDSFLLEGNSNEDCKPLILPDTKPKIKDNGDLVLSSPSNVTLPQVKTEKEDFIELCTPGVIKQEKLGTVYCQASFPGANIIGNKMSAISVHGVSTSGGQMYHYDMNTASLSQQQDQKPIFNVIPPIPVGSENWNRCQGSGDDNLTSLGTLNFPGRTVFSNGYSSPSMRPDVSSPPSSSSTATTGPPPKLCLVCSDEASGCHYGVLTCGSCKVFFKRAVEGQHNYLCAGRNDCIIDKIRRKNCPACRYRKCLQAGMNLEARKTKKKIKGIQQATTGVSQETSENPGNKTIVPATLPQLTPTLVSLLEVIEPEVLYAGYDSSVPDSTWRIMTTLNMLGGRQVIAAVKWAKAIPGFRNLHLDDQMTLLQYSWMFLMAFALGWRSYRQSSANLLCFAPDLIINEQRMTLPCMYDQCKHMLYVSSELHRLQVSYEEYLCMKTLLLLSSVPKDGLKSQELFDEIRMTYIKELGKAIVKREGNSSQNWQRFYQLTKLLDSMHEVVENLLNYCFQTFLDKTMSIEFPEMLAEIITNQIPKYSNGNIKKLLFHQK

For `COc1ccc(CCC(=O)N(C)CC(=O)Nc2ccc(Cl)c(C(F)(F)F)c2)cc1`, the Potency [1] was “inactive”, the Potency [2] was “inactive” and the Potency [3] was “inactive”.
In the case of `Cc1cc2c(N)cccc2nn1`, the Potency [1] is reported as “inactive”, the Potency [2] is reported as “inactive” and the Potency [4] is reported as “inactive”. The Potency [3] was “inactive”.
In the case of `CCN1CCN(S(=O)(=O)c2ccc(Cl)c(C(=O)N(C)Cc3cccc(Cl)c3Cl)c2)CC1`, the Potency [1] is reported as “inactive”, the Potency [2] is reported as “inactive” and the Potency [3] is reported as “inactive”.
In the case of `Cc1cccc(OC(=O)Nc2ccc(C(=O)O)c(O)c2)c1`, the Potency [1] is reported as “inactive”, the activation [2] is reported as -3.1% [at 17.1 µM, percent relative to cAMP agonist control] and the activity change, negative = inhibition [4] is reported as -25.7% [at 30.8 µM]. For the same molecule, the activation [3] was -3.96% [at 30.8 µM].
With `COC(=O)C1CCN(c2nc3ccccc3nc2C(C#N)C(=O)NCCc2ccccc2)CC1` (stereo unspecified) the activity change, negative = inhibition [5] was -19.5% [at 17.2 µM], the outcome [6] was “inactive” and the Potency [7] was > 20.6 µM.
For `COc1ccc2c(c1)OCC(Cc1ccc(OC)c(OC)c1)C2=O` (stereo unspecified), the Potency [8] was 15.8 µM (active), the outcome [9] was “inactive” and the Potency [10] was “inactive”. The Potency [11] was “inactive”.
In the case of `COC1/C=C/OC2(C)Oc3c(C)c(O)c4c(O)c(c(/C=N/N5CCN(C)CC5)c(O)c4c3C2=O)NC(=O)/C(C)=C/C=C/C(C)C(O)C(C)C(O)C(C)C(OC(C)=O)C1C` (stereo unspecified), the outcome [12] is reported as “inactive”.
In the case of `Cc1nn(C)cc1N1C(=O)c2cccc3c(N)ccc(c23)C1=O`, the Potency [13] is reported as 6.51 µM (active).
With `CN(N=Nc1ccc([N+](=O)[O-])cc1)c1ccccc1` the Potency [13] was 13 µM (active).
With `CCN1/C(=C\c2ccc3ccccc3[n+]2CC)Sc2cc(C)ccc21` the Potency [14] was 21.3 µM (active).
With `COc1ccc(/C=C2\SC(=S)N(CCC(=O)N3CCCCC3CCO)C2=O)cc1` (stereo unspecified) the Potency [1] was “inactive”, the Potency [15] was “inactive” and the Potency [4] was “inactive”. The Potency [3] was “inactive”.
With `CC(=O)Nc1ccc(Nc2nnc(-c3ccc(O)cc3)c3ccccc23)cc1` the Potency [1] was “inactive”, the Potency [15] was “inactive” and the Potency [4] was “inactive”.
In the case of `CCOC(=O)Nc1cc2c(c(N)n1)N=C(c1ccccc1)CN2`, the Potency [1] is reported as “inactive”, the Potency [15] is reported as “inactive” and the Potency [4] is reported as “inactive”.
With `CCn1c(SCC(=O)c2ccc(O)c(O)c2)nnc1-c1ccccc1OC` the Potency [1] was “inactive”, the Potency [15] was 9.53 µM (active) and the Potency [4] was “inactive”.
For `COc1ccc(CNc2ncnc3onc(-c4ccc(F)cc4)c23)cc1`, the Potency [1] was “inactive”, the Potency [15] was “inactive” and the Potency [4] was “inactive”.
With `Cc1nc2c(C(=O)NCc3ccccc3Cl)c[nH]n2c(=O)c1Cc1cccc(Cl)c1` the Potency [1] was “inactive”, the Potency [15] was “inactive” and the Potency [4] was “inactive”. For the same molecule, the Potency [3] was “inactive”.
For `N#C/C(=C\c1ccc(-c2ccccc2C(=O)O)o1)c1nc2ccccc2[nH]1`, the Potency [1] was “inactive”, the outcome [15] was “inactive [at 12.7 µM]” and the Potency [4] was “inactive”.
With `Cc1ccc2c(c1)N(Cc1cccc(Cl)c1)C(=O)c1cccnc1O2` the Potency [1] was “inactive”, the Potency [15] was 47.8 µM (active) and the Potency [4] was “inactive”.
In the case of `CCOc1cc(-c2ccc(OC(=O)c3ccc(OC)cc3)c(OC)c2)cc(=O)c2c(C)oc(C)c12`, the Potency [1] is reported as “inactive”, the Potency [15] is reported as “inactive” and the Potency [4] is reported as “inactive”.
For `Cc1ccc([N+](=O)[O-])cc1NC(=O)CN(C1CCCCC1)S(=O)(=O)c1ccc(Cl)cc1`, the Potency [1] was “inactive”, the Potency [15] was 8.49 µM (active) and the Potency [4] was “inactive”.
For `Cc1ccc(-c2nc3ccc(C)cn3c2Cc2cccc(F)c2)cc1`, the Potency [1] was “inactive”, the Potency [15] was “inactive” and the Potency [4] was “inactive”.
With `CCOc1cc2c(cc1/C=C/c1noc(C)c1[N+](=O)[O-])OC(C)C2` (stereo unspecified) the Potency [1] was “inactive”, the Potency [15] was “inactive” and the activity change, negative = inhibition [4] was -13.8% [at 30.8 µM].
In the case of `COc1ccc(C(=O)NCCn2cc(SCc3cccc(F)c3)c3ccccc32)cc1OC`, the Potency [1] is reported as “inactive”, the Potency [15] is reported as “inactive” and the Potency [4] is reported as “inactive”.
For `COc1ccc(Cl)cc1C1CC(=O)Nc2cc3c(cc21)OCCO3` (stereo unspecified), the Potency [1] was “inactive”, the Potency [15] was “inactive” and the Potency [4] was “inactive”.
In the case of `CC1=CC(C)(C)N2C(=O)C(=Nc3ccc(O)cc3)c3cccc1c32`, the Potency [1] is reported as “inactive”, the Potency [15] is reported as “inactive” and the Potency [4] is reported as “inactive”. The Potency [3] was “inactive”.
In the case of `Cc1cc(C)c2c(CN3CCCC3)cc(=O)oc2c1`, the Potency [1] is reported as “inactive”, the Potency [15] is reported as “inactive” and the Potency [4] is reported as “inactive”.
In the case of `Cc1nc2ccccc2c2oc(C(=O)Nc3ccc4c(c3)OCCO4)cc12`, the Potency [1] is reported as “inactive”, the Potency [15] is reported as “inactive” and the Potency [4] is reported as “inactive”.
In the case of `O=C(Nc1ccc(-c2cn3ccccc3n2)cc1)c1cccs1`, the Potency [1] is reported as “inactive”, the Potency [15] is reported as “inactive” and the Potency [4] is reported as “inactive”.
For `N/C(CSc1nc(-c2ccccc2)c(-c2ccccc2)o1)=N\O`, the Potency [1] was “inactive”, the Potency [15] was 16.9 µM (active) and the Potency [4] was “inactive”.
For `CN(C)c1ccc(/C=C2\C(=N)N3N=C(CC(=O)N4CCCCC4)SC3=NC2=O)cc1`, the Potency [1] was “inactive”, the Potency [15] was “inactive” and the Potency [4] was “inactive”. For the same molecule, the Potency [3] was “inactive”.
For `O=C(CSc1nc2ccccc2o1)N/N=C/c1ccc(O)c(O)c1`, the Potency [1] was “inactive”, the Potency [15] was “inactive” and the Potency [4] was “inactive”.
For `O=C(O)c1ccc(NS(=O)(=O)c2ccc3c(c2)C2C=CCC2C(c2ccccc2F)N3)cc1` (stereo unspecified), the Potency [1] was “inactive”, the Potency [15] was 75.7 µM (active) and the Potency [4] was “inactive”. The Potency [3] was 44.7 µM (active).
For `CN(CC(=O)Nc1ccc(Cl)c(C(F)(F)F)c1)C(=O)c1ccc2c(c1)OCCO2`, the Potency [1] was “inactive”, the Potency [15] was “inactive” and the Potency [4] was “inactive”. For the same molecule, the Potency [3] was “inactive”.
For `COc1ccc(OC)c(NC(=O)CSc2nccn2-c2cc(C)cc(C)c2)c1`, the Potency [1] was “inactive”, the Potency [15] was “inactive” and the Potency [4] was “inactive”. For the same molecule, the Potency [3] was “inactive”.
For `COc1ccc(NC(=O)COC(=O)CCCOc2ccc(Cl)cc2Cl)cc1Cl`, the Potency [1] was “inactive”, the Potency [15] was 6.01 µM (active) and the Potency [4] was “inactive”. The Potency [3] was “inactive”.
With `Cc1cccc2sc(N(Cc3cccnc3)C(=O)c3cccs3)nc12` the Potency [1] was “inactive”, the Potency [15] was “inactive” and the Potency [4] was “inactive”. The Potency [3] was 25.1 µM (active).
With `Cn1cccc1/C=C1\SC(=S)N(NC(=O)c2cccc(Cl)c2)C1=O` the Potency [1] was “inactive”, the Potency [15] was “inactive” and the Potency [4] was “inactive”. The Potency [3] was “inactive”.
